Hits are enriched below; roughly 12% of the tested compounds scored in any of these assays.
HP1b binding inh – HTS for Inhibitors of HP1-beta Chromodomain Interactions with Methylated Histone Tails; Chromobox protein homolog 1 (Homo sapiens), P83916; AlphaScreen HP1-beta / biotin-H3K9me3 peptide binding; Potency, µM (series often up to 114 µM), usual class: inhibitors; actives 0.56% (n = 390,000); also: nearly all actives have a fitted effect of over 70% in size
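Compound inhibition of the preformed complex between 50 nM HP1-beta and 50 nM biotinylated H3K9me3 peptide was read by AlphaScreen. Buffer was PBS pH 7.4 with 0.01% Tween-20. Incubations ran 30 min at room temperature, with 10 ug/mL donor/acceptor beads.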
Sfp inh – qHTS Assay for Inhibitors of Bacillus subtilis Sfp phosphopantetheinyl transferase (PPTase); AID 1490, 2009; Potency, µM, actives largely listed as inhibitors; Biochemical Sfp PPTase activity, qHTS; actives 3.5% (n = 310,000);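 also: the enzyme is Sfp with the accession as filed and its product quenches rhodamine fluorescence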
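Fluorescence-quenching assay with 15 nM Sfp, 5 uM rhodamine-CoA and 12.5 uM BHQ-2-labelled ybbR peptide in pH 7.6 Hepes/MgCl2 buffer. Enzyme was pre-incubated with compound for 15 min at room temperature. Rate was taken from the 30-min fluorescence change (525/598 nm).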
JMJD2A Tudor – qHTS Assay for Inhibitors of JMJD2A-Tudor Domain; AlphaScreen JMJD2A-Tudor / H3K4me3 peptide binding; Potency, µM (titrated, usually from 114 µM), most hits filed as inhibitors; AID 504339, 2011; Lysine-specific demethylase 4A (Homo sapiens), O75164; actives 4.4% (n = 390,000); also: nearly all actives have a fitted effect of over 50% in size
Target sequence (O75164 whole entry, looked up, the tested form may be a part): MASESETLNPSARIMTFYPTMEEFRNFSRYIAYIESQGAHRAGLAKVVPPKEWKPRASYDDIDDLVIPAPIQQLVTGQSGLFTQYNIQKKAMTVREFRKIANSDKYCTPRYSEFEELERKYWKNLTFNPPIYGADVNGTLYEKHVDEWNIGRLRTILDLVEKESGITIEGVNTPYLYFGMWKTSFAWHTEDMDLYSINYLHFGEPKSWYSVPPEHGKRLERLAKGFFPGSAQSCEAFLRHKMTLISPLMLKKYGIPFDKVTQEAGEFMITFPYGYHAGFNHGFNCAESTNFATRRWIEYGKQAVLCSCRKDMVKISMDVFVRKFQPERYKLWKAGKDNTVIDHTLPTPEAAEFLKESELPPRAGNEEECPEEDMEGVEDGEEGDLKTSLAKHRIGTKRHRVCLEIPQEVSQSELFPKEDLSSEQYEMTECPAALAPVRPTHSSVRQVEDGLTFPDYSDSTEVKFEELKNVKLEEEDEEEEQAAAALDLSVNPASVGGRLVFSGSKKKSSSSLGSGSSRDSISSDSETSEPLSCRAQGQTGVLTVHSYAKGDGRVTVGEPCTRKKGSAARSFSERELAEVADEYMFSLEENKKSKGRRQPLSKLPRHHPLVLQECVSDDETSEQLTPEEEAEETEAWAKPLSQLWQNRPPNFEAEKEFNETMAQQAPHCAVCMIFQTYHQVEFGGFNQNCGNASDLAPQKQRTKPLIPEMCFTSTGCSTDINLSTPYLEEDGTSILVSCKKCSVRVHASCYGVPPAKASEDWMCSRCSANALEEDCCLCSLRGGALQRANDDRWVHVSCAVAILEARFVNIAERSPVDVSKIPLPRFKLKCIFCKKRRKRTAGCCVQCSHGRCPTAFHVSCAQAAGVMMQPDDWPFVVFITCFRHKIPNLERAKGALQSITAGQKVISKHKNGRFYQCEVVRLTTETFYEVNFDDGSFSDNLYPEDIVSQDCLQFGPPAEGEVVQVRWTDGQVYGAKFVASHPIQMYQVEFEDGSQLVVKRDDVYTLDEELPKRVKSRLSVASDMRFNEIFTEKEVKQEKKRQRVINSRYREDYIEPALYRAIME
G9a block – qHTS Assay for Inhibitors of Histone Lysine Methyltransferase G9a; Histone-lysine N-methyltransferase EHMT2 (Homo sapiens), Q96KQ7; G9a H3K9 monomethylation, AlphaScreen, 2 h; Potency, µM (doses to about 102 µM), hits mostly inhibitors; actives 8.8% (n = 350,000); AID 504332, 2011; also: nearly all actives have a fitted effect of over 75% in size
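Using a bead-based AlphaScreen, monomethylated H3K9 product from 2 h room-temperature reactions (G9a 20 nM, peptide 500 nM, SAM 20 uM) was detected with 0.5 ug/mL rabbit anti-H3K9me1 antibody.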
BAZ2B inh – qHTS Assay for Inhibitors of BAZ2B; Bromodomain adjacent to zinc finger domain protein 2B (Homo sapiens), Q9UIF8; AlphaScreen BAZ2B-H3K14Ac peptide displacement; Potency, µM (titrated, usually from 114 µM), usual class: inhibitors; actives 4.4% (n = 360,000); also: nearly all actives have a fitted effect of over 60% in size
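Inhibition is scored as reduced AlphaScreen emission. The BAZ2B/b-H3(5-23)K14Ac complex (50 nM each) in PBS pH 7.4, 0.01% Tween-20 meets compound (up to 110 uM) for 30 min at RT before bead addition.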
Each line names hits and unclear results; the compound was inactive in the other large screens. Calls follow the shape of the dose curve; as a rule, active = well fitted curve in the direction sought with a large enough effect; inconclusive = small, poorly fitted or top-dose-only effect, or another doubt; inactive = no such curve, though single readings can be large; an effect the other way counts as inactive or inconclusive.

COc1ccc(C2C3=C(CC(C)(C)CC3=O)Oc3ncn(Cc4ccco4)c(=N)c32)cc1 (centres undefined)	JMJD2A Tudor inconclusive, G9a block inconclusive, BAZ2B inh 50µM
CN(C)/C=C/C(=O)c1ccc(-n2cccc2)cc1	JMJD2A Tudor inconclusive, G9a block inconclusive, BAZ2B inh inconclusive
COc1ccc(S(=O)(=O)c2cn(C)c3cc(N4CCCCCC4)c(F)cc3c2=O)cc1	none (no result: Sfp inh)
CCn1nc(C(=O)O)c(=O)c2cc3c(cc21)OCO3	JMJD2A Tudor inconclusive
CCCN(Cc1cc2ccc(C)cc2[nH]c1=O)C(=O)c1ccccn1	Sfp inh inconclusive, G9a block 32µM
COc1ccc(C(=O)NC(=O)CSc2n[nH]c(N)n2)cc1	none (no result: Sfp inh, G9a block, BAZ2B inh)
Cc1cc(/C=C(/C#N)c2nc3ccccc3[nH]2)c(C)n1-c1ccccc1C(=O)O	G9a block 32µM, BAZ2B inh 50µM
Cc1cc(N2C(=O)C(O)=C(C(=O)c3ccc(C)o3)C2c2cccc(Oc3ccccc3)c2)no1 (centres undefined)	JMJD2A Tudor 35µM (no result: G9a block)
CC#CC(=O)N1CCC(n2nccc2NC(=O)c2ccc3c(c2)OCO3)CC1	none
O=C(NC(=S)NNC(=O)c1ccccc1O)c1cccs1	JMJD2A Tudor 45µM, BAZ2B inh inconclusive
Cc1ccccc1Nc1c(-c2ccsc2)nc2c(C)cccn12	none (no result: Sfp inh)
COc1ccc(NS(=O)(=O)c2cc(NC(=O)C3CCCO3)ccc2N2CCCCC2)cc1 (centres undefined)	G9a block 40µM
CS/C(N)=N/N=C/c1cc(C)ccc1O	none (no result: G9a block)
CCn1cc(C(=O)NCc2ccccc2Cl)c(=O)c2cc(S(=O)(=O)N3CCCCCC3)ccc21	none (no result: Sfp inh, BAZ2B inh)
O=C(c1ccc(F)cc1F)N(Cc1ccccn1)Cc1ccco1	JMJD2A Tudor inconclusive, G9a block 22µM, BAZ2B inh inconclusive
Cc1ccc(-c2c3c(nc4sc(C(N)=O)c(N)c24)CCCC3)o1	Sfp inh 32µM, G9a block 45µM, BAZ2B inh inconclusive
Cc1ccc(C)c(N2CCN(C3=C(c4ccccc4)C(=O)c4ccccc43)CC2)c1	HP1b binding inh inconclusive, JMJD2A Tudor 2.5µM, G9a block 3.2µM, BAZ2B inh inconclusive (no result: Sfp inh)
O=[N+]([O-])c1cc(/C=N/n2cnnc2)ccc1N1CCCC1	none
COc1ccc(CNCCC(c2ccc(C)cc2)c2ccco2)cc1 (centres undefined)	HP1b binding inh inconclusive, JMJD2A Tudor 25.1µM, G9a block 5.01µM, BAZ2B inh 79.4µM (no result: Sfp inh)
COCc1nnc(NC(=O)CCc2ccc(OC)cc2)s1	none (no result: G9a block)
CCc1ccc(S(=O)(=O)Nc2cc(SCC(=O)O)c(O)c3ccccc23)cc1	HP1b binding inh inconclusive, Sfp inh 4µM, JMJD2A Tudor 22µM, G9a block 3.5µM, BAZ2B inh inconclusive
Cc1ccc(-n2ncc(C(=O)NCCN3CCN(C)CC3)c2C2CCN(C(=O)OC(C)(C)C)CC2)cc1C	none (no result: Sfp inh)
Cc1nc2c(C(=O)NCc3ccccc3)c[nH]n2c(=O)c1Cc1ccccc1Cl	HP1b binding inh inconclusive (no result: Sfp inh)
Cc1cc(C)cc(N(CC(=O)NC2CCCC2)C(=O)CCC(=O)Nc2cc(C)ccn2)c1	none
CC(C)CC1=NN(C(=O)c2ccncc2)C(O)(C(F)(F)F)C1 (centres undefined)	JMJD2A Tudor 40µM
Cc1cccc(C)c1-n1c(SCC(=O)Nc2ccc(C(=O)O)cc2)nnc1-c1cccc(S(=O)(=O)N(C)C)c1	BAZ2B inh inconclusive
O=C(NCC1CCCN(Cc2cccc(C(F)(F)F)c2)C1)c1ccc(F)cc1 (centres undefined)	none
CC(C)N(C(=O)[C@H]1C[C@H](CC(=O)NC(C)(C)C)C(=O)N2CCc3c([nH]c4cc(-c5ccco5)ccc34)[C@]12C)C(C)C	HP1b binding inh inconclusive, JMJD2A Tudor 50µM (no result: Sfp inh, G9a block, BAZ2B inh)
CC[C@H](C)[C@@H]1NC(=O)c2cc([N+](=O)[O-])cc(I)c2SC[C@@H](C(N)=O)NC(=O)[C@H](CCCCN)NC1=O	Sfp inh inconclusive, JMJD2A Tudor inconclusive, G9a block 8.91µM, BAZ2B inh 70.8µM
CCOc1cc(C(=S)N2CCCCC2)ccc1OS(=O)(=O)c1ccc(Br)cc1	none
Cc1ccc(Nc2nc(N)nc(CCl)n2)c(C)c1	none
Cc1c(C)n(C(=O)CSc2nc3ccccc3[nH]2)c2ccccc12	JMJD2A Tudor inconclusive, G9a block 50.1µM, BAZ2B inh inconclusive
CCOC(=O)NC1(Nc2ccc(Cl)cn2)Oc2ccccc2O1	Sfp inh 31.6µM, G9a block 6.31µM, BAZ2B inh inconclusive (no result: HP1b binding inh, JMJD2A Tudor)
Cc1ccc2nc(-c3ccc(C)o3)c(Nc3ccc(F)cc3)n2c1	none (no result: Sfp inh, G9a block, BAZ2B inh)
Cc1cccc(N2CCN(S(=O)(=O)c3cccc4nonc34)CC2C)c1 (centres undefined)	JMJD2A Tudor inconclusive, G9a block 35.5µM (no result: BAZ2B inh)
CCCCCOC(=O)Nc1ccc(S(=O)(=O)Nn2cnnc2)cc1	JMJD2A Tudor 89µM
c1ccc(N2CCCCC2)c(Nc2nc3ccccc3n3cnnc23)c1	none
COc1cccc(OC)c1C(=O)OCCCOC(=O)c1c(OC)cccc1OC	G9a block inconclusive
NC(=O)C1CCN(c2oc(-c3cccs3)nc2S(=O)(=O)c2ccc(Cl)cc2)CC1	JMJD2A Tudor inconclusive (no result: Sfp inh, G9a block, BAZ2B inh)
Cc1ccc(Cl)cc1N1CCN(C(=O)CN(c2ccccc2)S(=O)(=O)N(C)C)CC1	BAZ2B inh 44.7µM
COc1ccccc1NC(=O)c1cc(C)oc1C	none
Cn1nc(C(=O)NC2CCCCC2)c2c1-c1ccccc1S(=O)(=O)C2	none (no result: G9a block)
O=C(O)CCc1ccc(-c2ccccc2)n1CC(=O)Nc1cccc(C(F)(F)F)c1	G9a block 45µM, BAZ2B inh inconclusive
CC1CCN(c2ccc(NC(=S)NC(=O)c3ccco3)cc2)CC1	JMJD2A Tudor inconclusive, BAZ2B inh 8.9µM
Nc1ccc2c(c1)OC1(CCCCC1)O2	HP1b binding inh inconclusive, JMJD2A Tudor 56µM, BAZ2B inh inconclusive
C=CCN1CCc2c(cc(O)c(O)c2Br)[C@@H](c2ccccc2)C1	JMJD2A Tudor inconclusive, G9a block 8.91µM (no result: BAZ2B inh)
Cc1ccc(C)c(NC(=O)Cn2cc(S(=O)(=O)NC(C)C)c(S(=O)(=O)NC(C)C)c2)c1	none (no result: Sfp inh)
Cc1ccc(C)c(CN2C(=O)c3ccccc3S(=O)(=O)c3ccc(C(=O)N4CCCC4)cc32)c1	none (no result: Sfp inh)
C[C@@H]1NC(=O)N(CCCn2ccnc2)C1=O	BAZ2B inh 50µM
O=C(N/N=C/c1oc(O)c2ccccc12)c1ccccc1	G9a block 11µM
CSc1ccccc1OCc1cc(C(=O)N(C)Cc2ccc3nsnc3c2)no1	none (no result: G9a block)
CN1C(=O)NC(c2ccccc2[N+](=O)[O-])C2=C1CC(C)(C)CC2=O (centres undefined)	G9a block 50.1µM
CCCC(=O)NCc1ccc2c(c1)cc(C)n2C	Sfp inh inconclusive
CCCCOc1ccc(C(=O)NCCc2sc(-c3ccc(OC)c(OC)c3)nc2C)cc1	none (no result: Sfp inh)

From PubChem BioAssay
